The campaign covered roughly 330,000 compounds. About 4,900 (1.5%) were called active.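 How the source made its calls: active means inhibition above the mean inhibition across the screen plus 3 SD (cut at about 25% in these data); inactive means the rest.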 The full list was thinned out, with actives kept by preference.
These molecules were tested against Platelet-activating factor acetylhydrolase (Homo sapiens) (UniProt Q13093) (assay: inhibition of plasma PAF acetylhydrolase – biochemical, fluorescence polarization, human, primary screen (AID 463082;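 further: inhibitors block binding of the rhodamine activity-based probe so polarization drops; 0% = enzyme with DMSO and 100% = wells lacking pPAFAH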)). Details: recombinant pPAFAH, FP-rhodamine probe fluorescence polarization; at 3.39 µM; hits give high values.
Platelet-activating factor acetylhydrolase (Homo sapiens), sequence (Q13093 whole entry, looked up): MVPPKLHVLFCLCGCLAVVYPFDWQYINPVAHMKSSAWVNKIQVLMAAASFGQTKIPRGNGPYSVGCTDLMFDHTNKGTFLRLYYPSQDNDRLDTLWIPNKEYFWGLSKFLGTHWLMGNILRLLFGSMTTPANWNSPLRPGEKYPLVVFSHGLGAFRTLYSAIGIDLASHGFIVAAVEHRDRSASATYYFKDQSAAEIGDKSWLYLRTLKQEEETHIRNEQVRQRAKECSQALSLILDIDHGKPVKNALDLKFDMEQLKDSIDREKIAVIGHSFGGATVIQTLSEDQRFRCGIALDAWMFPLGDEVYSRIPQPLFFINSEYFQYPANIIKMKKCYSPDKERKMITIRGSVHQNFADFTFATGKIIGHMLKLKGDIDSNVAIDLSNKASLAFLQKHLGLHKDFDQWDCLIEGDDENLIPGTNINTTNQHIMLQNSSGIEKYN
In the case of COc1ccc(CN2CC(C(=O)NCCN3CCN(c4ccccc4F)CC3)CC2=O)cc1 (stereo not given), the inhibition was -3.16% (inactive). COc1ccc(-c2n[nH]c(C)c2-c2ccccc2OC)c(O)c1 was tested, and the inhibition was 4.94% (inactive). In the case of COC(=O)c1ccc(COc2ccc(/C=C/C(=O)c3ccc(OC)c(CSCC(=O)O)c3)cc2OC)cc1, the inhibition was 28.7% (active). In the case of COc1ccccc1C(=O)Nc1ccc(Nc2ccccc2)cc1, the inhibition was 2.35% (inactive). COC(=O)N/N=C/c1cn(CCCOc2ccc(C)cc2)c2ccccc12 was tested, and the inhibition was 19.2% (inactive). In the case of Cc1ccc2cc(/C=N/Nc3ccc(C(=O)O)cc3)c(Cl)nc2c1, the inhibition was 34% (active). O=C(COC(=O)c1ccccc1Br)Nc1nnc(-c2ccccc2)o1 was tested, and the inhibition was 4.87% (inactive). O=C(C1CCN(Cc2ccc(Cl)cc2)CC1)N1CCN(Cc2ccc3c(c2)OCO3)CC1 was tested, and the inhibition was 6.74% (inactive). With CN(C)c1ccc(C(=S)N2CCN(C(=S)Nc3ccc(Cl)cc3)CC2)cc1 the inhibition was 1.77% (inactive). In the case of Cc1ccc(C)c(NC(=S)NNC(=S)Nc2ccc(C(C)C)cc2)c1, the inhibition was 22.5% (inactive). For CN(C)S(=O)(=O)c1cccc(-c2nn(-c3ccccc3)cc2/C=C2\SC(=S)N(CC(=O)O)C2=O)c1, the inhibition was 38.2% (active). In the case of C=CCN1C=C2C(=O)C(C)(OC(=O)CCc3ccccc3)C(=O)C=C2C=C1c1ccc(C#N)cc1 (stereo not given), the inhibition was 12.6% (inactive). Nc1scc(-c2ccncc2)c1Cl was tested, and the inhibition was 5.7% (inactive). COc1cccc(CNc2nc(C(F)(F)F)nc3ccccc23)c1 was tested, and the inhibition was 2.55% (inactive). C=CCN(Cc1nc(-c2cc(OC)c3c(c2)OCO3)oc1C)C1CCS(=O)(=O)C1 (stereo not given) was tested, and the inhibition was 30.4% (active). O=C(CCN1CCN(c2ccccc2)CC1)NNC(=S)Nc1ccccc1 was tested, and the inhibition was 3.64% (inactive). In the case of Cn1c2ccccc2c2cc(/C=C(\NC(=O)c3ccccc3)C(=O)NCC(=O)O)ccc21, the inhibition was 24.7% (active). In the case of Cc1ccccc1CS(=O)(=O)CC1(O)CCN(C(=O)c2cccc(C(F)(F)F)c2)CC1, the inhibition was -7.07% (inactive). With COCCN1C(=O)C(=O)/C(=C(/O)c2ccc(S(=O)(=O)N3CCCCC3)cc2)C1c1ccc(OC)c(OC)c1 (stereo not given) the inhibition was -2.4% (inactive). With O=C(NOCc1ccccc1)c1cccc([N+](=O)[O-])c1 the inhibition was 7.75% (inactive). For Cc1ccc(-n2nc3ccc(NC(=O)/C=C/c4ccco4)cc3n2)cc1C, the inhibition was -3.71% (inactive). For CCCc1cc(=O)[nH]c(SCC(=O)N2C(C)CCCC2C)n1 (stereo not given), the inhibition was 8.03% (inactive). In the case of O=C(Nc1ccc(Cl)cc1)C1c2cccc[n+]2CC(=O)N1Cc1ccc2c(c1)OCO2 (stereo not given), the inhibition was 25.9% (active). COc1ccc(C(CNC(=O)c2ccc(S(=O)(=O)Nc3ccccc3C)cc2)N2CCOCC2)cc1 (stereo not given) was tested, and the inhibition was 33.2% (active). For COc1ccc(NC(=O)CNC(=O)Cc2ccccc2)cc1OC, the inhibition was 1.61% (inactive). For O=C(O)c1ccc(N/N=C/c2ccc3ncccc3c2)cc1, the inhibition was 4.87% (inactive). In the case of CCOc1ccccc1NS(=O)(=O)c1c[nH]c(C(=O)OC)c1, the inhibition was -0.19% (inactive). COc1ccccc1OCCC(=O)OCC(=O)NC(=O)NC(C)(C)C was tested, and the inhibition was 2.65% (inactive). With CCCC(C)C(=O)NCc1ccncc1 (stereo not given) the inhibition was -2.95% (inactive). CCc1cccc(C)c1NC(=O)COC(=O)CC1CCCC1 was tested, and the inhibition was 31.2% (active). COC(=O)C1(CCSC)NC(c2ccc(OC)cc2OC)C2C(=O)N(c3cccc(C(C)=O)c3)C(=O)C21 (stereo not given) was tested, and the inhibition was 8.06% (inactive). In the case of CCOc1ccc(NS(=O)(=O)c2ccc(C(=O)NC3CCN(Cc4ccccc4)CC3)cc2)cc1, the inhibition was 24.1% (inactive). With COc1ccc(/C=C2\SC(=S)N(CCCC(=O)NC3CCCC3)C2=O)cc1OC the inhibition was -4.96% (inactive). With O=C(NCCc1ccccn1)c1cc(C(=O)C2CCCCC2)c[nH]1 the inhibition was 4.41% (inactive). With O=C(COC(=O)c1ccccc1F)Nc1cc(S(=O)(=O)N2CCOCC2)ccc1N1CCCC1 the inhibition was 5.42% (inactive). For O=C(CNC(=O)c1cc(=O)[nH]c2ccccc12)Nc1ccc(F)c(F)c1, the inhibition was 0.37% (inactive). For CC(CC(=O)Nc1ccc(F)cc1F)S(=O)(=O)c1ccc2c(c1)NC(=O)CO2 (stereo not given), the inhibition was 0.8% (inactive). With CCN1/C(=C\c2ccc3ccccc3[n+]2CC)Sc2cc(C)ccc21 the inhibition was 36.3% (active). For COc1cc([N+](=O)[O-])ccc1NC(=O)COC(=O)CCOc1ccc(C)cc1, the inhibition was 6.88% (inactive). With O=C(CCC1CCCCC1)Nc1cc(C(F)(F)F)ccc1N1CCOCC1 the inhibition was 37.1% (active). For CCN(CC)C(=O)[C@H]1CC(CC(=O)NCc2ccco2)C(=O)N2CCc3c([nH]c4ccccc34)[C@]12C (stereo not given in full), the inhibition was -0.35% (inactive). With COc1ccc(CCNC(=O)Cc2ccc(C)cc2)cc1OC the inhibition was 0.86% (inactive). In the case of CCc1nnc(NC(=O)C2CC(=O)N(c3ccc4c(c3)OCCO4)C2)s1 (stereo not given), the inhibition was 2.68% (inactive). For Cc1ccccc1C(=O)NC(=S)Nc1ccc(N2CCN(C(=O)c3ccccc3)CC2)cc1, the inhibition was 8.73% (inactive). In the case of Cc1nn(CC(=O)Nc2ccc3c(c2)OCO3)c(C)c1[N+](=O)[O-], the inhibition was -3.11% (inactive).
